Assay outcomes (PubChem)
KCNH2 WT inh = inhibitors of human wildtype KCNH2 potassium channel. actives 0.37% (n = 340,000). U2OS, BacMam KCNH2, thallium flux FluxOr; stronger effect = lower value. activity change, % at 1.84 µM. Q12809;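 active = maximum activity change below -70%; inconclusive = maximum activity change between -70% and -50%; inactive = maximum activity change above -50%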
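U2OS cells were transduced with wild-type KCNH2 virus (2.03 x 10^8 / mL) for 4 h at room temperature, then cultured overnight at 37 C. Thallium flux was read with FluxOr dye. Rate constants were normalized to DMSO controls.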
TRPV1 PAM = human TRPV1 potentiation. Q8NER1. TRPV1-expressing cells, Fluo-8 calcium influx, capsaicin EC20 potentiation. potentiation, % at 8.33 µM. actives 0.02% (n = 320,000). AID 540277; in the data active = potentiation above about 80%; inconclusive = between about 30% and that limit
Target sequence (Q8NER1 whole entry, looked up): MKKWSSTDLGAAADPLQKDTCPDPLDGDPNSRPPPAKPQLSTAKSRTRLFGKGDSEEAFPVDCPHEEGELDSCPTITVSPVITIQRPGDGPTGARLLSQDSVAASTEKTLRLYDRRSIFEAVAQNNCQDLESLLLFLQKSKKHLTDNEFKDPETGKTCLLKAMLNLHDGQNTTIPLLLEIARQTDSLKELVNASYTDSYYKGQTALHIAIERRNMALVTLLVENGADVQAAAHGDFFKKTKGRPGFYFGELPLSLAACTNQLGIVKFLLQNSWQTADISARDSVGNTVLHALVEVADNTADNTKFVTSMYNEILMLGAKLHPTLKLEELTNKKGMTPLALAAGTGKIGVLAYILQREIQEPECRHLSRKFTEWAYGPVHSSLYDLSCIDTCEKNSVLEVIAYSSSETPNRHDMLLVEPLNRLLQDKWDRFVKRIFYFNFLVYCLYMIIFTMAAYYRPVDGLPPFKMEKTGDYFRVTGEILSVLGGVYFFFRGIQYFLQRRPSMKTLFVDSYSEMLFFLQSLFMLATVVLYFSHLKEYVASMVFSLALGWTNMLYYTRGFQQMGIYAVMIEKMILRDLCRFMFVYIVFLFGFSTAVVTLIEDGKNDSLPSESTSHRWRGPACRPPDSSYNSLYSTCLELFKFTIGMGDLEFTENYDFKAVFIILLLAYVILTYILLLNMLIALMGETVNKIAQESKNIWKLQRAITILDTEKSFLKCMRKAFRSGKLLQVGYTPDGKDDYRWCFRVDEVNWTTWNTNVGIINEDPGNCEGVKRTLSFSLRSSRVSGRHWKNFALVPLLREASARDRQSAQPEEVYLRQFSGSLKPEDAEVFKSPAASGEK
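TRPV1-expressing cells were cultured overnight at 35.5C and loaded with Fluo-8 calcium dye for 40 to 90 min at room temperature. After a 10 s baseline, compound was added and calcium influx was read kinetically for 3 min (ex 480/em 520 nm).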
TRPV1 agonist = activates the human vanilloid receptor TRPV1; Q8NER1; TRPV1-expressing cells, Fluo-8 calcium influx, agonist mode; activation, % at 8.33 µM; actives 0.19% (n = 320,000); AID 540275; in the data active = activation above about 80%; inconclusive = between about 30% and that limit
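Cells expressing TRPV1 were dye-loaded with Fluo-8 and read kinetically: 10 s baseline, 3 min after compound (agonist portion), then 2 min after EC20 capsaicin (allosteric enhancer portion). Calcium-bound dye fluorescence at 480/520 nm.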
KCNH2 3.1 inh = inhibitors of human KCNH2 3.1 potassium channel isoform; U2OS KCNH2 3.1, thallium flux FluxOr; stronger effect = lower value; activity change, % (tested at about 1.8 µM); actives 0.95% (n = 340,000); AID 720553;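 active = maximum activity change below -70%; inconclusive = maximum activity change from -70% to -50%; inactive = maximum activity change above -50%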;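 also: thallium influx rate constant from kinetic fluorescence after stimulation buffer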
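Normalized rate constant (relative to positive and negative DMSO controls) derived from a 2 min kinetic fluorescence read after stimulation; U2OS cells expressing the 3.1 isoform via virus at 1.77 x 10^8 /mL.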
Each line names hits and unclear results; the compound was inactive in the other large screens. Rows were chosen to be rich in hits. Some 1.3% of all compounds tested hit in one or more screens of this group.

O=C(NCCCN1CCOCC1)c1ccccc1N1C(=O)[C@@H]2Cc3c([nH]c4ccccc34)C(c3ccc(F)cc3)N2C1=O (stereo partly specified)	KCNH2 3.1 inh -82.3
O=S(=O)(c1ccc(S(=O)(=O)N2CCN(Cc3ccccc3)CC2)cc1)N1CCOCC1	none (no result: KCNH2 WT inh, KCNH2 3.1 inh)
Cc1cc(OCc2cc(C(=O)N(C)C3CCOC3)no2)cc(C)c1Cl (stereo unspecified)	TRPV1 agonist 83
NC(=S)NNc1cccc(Cl)c1	KCNH2 3.1 inh -82
Cc1ccc(Nc2ncccc2C(=O)NCc2cccs2)c(C)c1	none (no result: TRPV1 PAM, TRPV1 agonist, KCNH2 3.1 inh)
COCCCn1c(=O)c2ccccc2n(Cc2cccc(C)c2)c1=O	none
O=C(Nc1ccc(Cl)c(Cl)c1)Nc1ccc(N2CCCC2)c(S(=O)(=O)Nc2ccccc2Cl)c1	none
Clc1ccc(-c2csc(N/N=C/c3cccnc3)n2)c(Cl)c1	KCNH2 WT inh inconclusive, KCNH2 3.1 inh -112
O=C(COC(=O)C1CCN(c2ccc(C(F)(F)F)cn2)CC1)Nc1ncc(Cl)cc1Cl	KCNH2 3.1 inh -71
COC(=O)CC(=O)CSc1nc2c(cc1C#N)CCC2	none
Cc1nc(SCC(=O)Nc2cccc(Cl)c2)n[nH]1	none
COc1ccc(CC2(CO)CCN(C(C)Cc3ccc(Cl)cc3)CC2)cc1 (stereo unspecified)	KCNH2 WT inh -93, KCNH2 3.1 inh -93
COc1cc(CCC(O)CC(=O)CCc2ccccc2)ccc1O (stereo unspecified)	TRPV1 agonist 84
COc1ccc(C2NC(=O)NC(C)=C2[N+](=O)[O-])cc1 (stereo unspecified)	none
NC(=O)CC(NC(=O)Cc1ccc(Cl)cc1)c1ccc(NCC2CC2)c([N+](=O)[O-])c1 (stereo unspecified)	KCNH2 WT inh -194.5
COc1ccc2c(c1)CCc1c(C(=O)Nc3c(C)nn(Cc4ccccc4)c3C)noc1-2	KCNH2 3.1 inh -71
Sc1nnc(-c2ccc(Cl)cc2)n1Cc1ccccc1	none
CC(=O)CN1Cc2ccccc2/C1=N\C(=O)Nc1ccccc1	KCNH2 3.1 inh -78
CCN1CCN(CCC(=O)Nc2cc(OC)cc(OC)c2)CC1	none
COc1cccc(C2=CC(=O)C[C@H](c3ccc(Cl)cc3)C2)c1OC	KCNH2 3.1 inh -129
Cc1ccc2nc(NC(=O)c3ccc4ncsc4c3)sc2c1	TRPV1 agonist inconclusive
Cc1ccccc1OCCn1c(CCNC(=O)C2CCCCC2)nc2ccccc21	none (no result: KCNH2 WT inh, KCNH2 3.1 inh)
O=C(NCc1ccco1)C1CCCN(c2nnc(-n3cccc3)s2)C1 (stereo unspecified)	none
Cc1nc(N2CCN(c3ccccn3)CC2)c2c(C)c(C(=O)Nc3c(C)cc(Br)cc3C)sc2n1	KCNH2 3.1 inh -80.3
Cc1ccc(-n2c(SCC(=O)NC3CCS(=O)(=O)C3)nc3ccccc3c2=O)cc1C (stereo unspecified)	none
CC(=O)NCCC(=O)Nc1cc(S(=O)(=O)N2CCOCC2)ccc1Oc1ccc(F)cc1	none
Cc1cc2c(c(CO)c1CCO)C(=O)[C@@H](C)[C@@H]2O	none (no result: TRPV1 PAM, TRPV1 agonist)
CCN(CCCC(=O)c1ccc(F)cc1)CCc1ccccc1	KCNH2 WT inh inconclusive, KCNH2 3.1 inh -90.1
Cc1ccc(/C(O)=C2\C(=O)C(=O)N(CC(C)O)C2c2ccc(N(C)C)cc2)cc1 (stereo unspecified)	KCNH2 WT inh -123
CCN1CCN(P2(=O)C=C(c3ccccc3)OC(c3ccccc3)=C2)CC1	KCNH2 WT inh -123.1, KCNH2 3.1 inh -90.2
CC(C)C(=O)Nc1c2c(nn1-c1ccc(F)cc1)CS(=O)(=O)C2	KCNH2 3.1 inh -109
Cc1nc2ccccn2c(=O)c1CCN1CCC(C(=O)c2ccc(F)cc2)CC1	none
COc1ccc(OCCN2CCN(C(=O)c3ccc(OC(F)F)c(OC)c3)CC2)cc1	KCNH2 3.1 inh -76
Cc1ccc(NC(=O)CSCC(=O)NCc2cccc(C(F)(F)F)c2)cc1	none
COc1cc(C)ccc1OCc1cc(C(=O)NC2CCOCC2)no1	none (no result: TRPV1 PAM, TRPV1 agonist)
CCCCN1C(=O)C(CC(=O)NCc2ccco2)CC(C(=O)N2CCOCC2)=C1C (stereo unspecified)	none (no result: TRPV1 PAM, TRPV1 agonist)
Nc1nc(CN2CCN(c3ccccn3)CC2)nc(Nc2ccc(Cl)cc2)n1	KCNH2 WT inh -104
NC(=O)CC(NC(=O)Cc1ccc(Br)cc1)c1ccc(NCC2CC2)c([N+](=O)[O-])c1 (stereo unspecified)	KCNH2 3.1 inh -82.2
CCOc1cc(C(=S)N2CCCCC2)ccc1OS(=O)(=O)c1ccc(Cl)cc1	KCNH2 3.1 inh -114
CCCCc1ccc(NC(=S)Nc2cccnc2)cc1	none
CC(=O)NCCC(=O)Nc1cc(S(=O)(=O)N2CCOCC2)ccc1Oc1ccccc1	KCNH2 WT inh -74
CC1CCN(C(=O)Cn2c(=O)n(Cc3ccc4c(c3)OCO4)c(=O)c3ccccc32)CC1	none
O=C(NCc1ccccn1)[C@@H]1C[C@H]1[C@@H](NP(=O)(c1ccccc1)c1ccccc1)c1ccccc1	TRPV1 agonist inconclusive
CCC1(c2ccccc2)SCC(c2ccccc2)=NC1=O (stereo unspecified)	none (no result: TRPV1 PAM, TRPV1 agonist)
COCCCn1c(=O)c2ccccc2n(Cc2ccc(C)cc2)c1=O	KCNH2 3.1 inh -123
CCOC(=O)N1CCC(n2c(SCC(=O)N3CCC(C)CC3)nc3ccccc3c2=O)CC1	TRPV1 agonist 81
Cn1c(N)c(C(=O)c2cc(-c3ccccn3)nc3ccccc23)c(=O)[nH]c1=O	KCNH2 WT inh -101
COc1ccc2c(c1)CCc1c(C(=O)N3CCCc4ccccc43)noc1-2	none
O=C(NC(=S)NCc1ccccc1)c1cccnc1	KCNH2 WT inh -78
Cc1ccc(CN2CC(C(=O)N3CCN(S(=O)(=O)c4ccc(C(C)C)cc4)CC3)CC2=O)cc1 (stereo unspecified)	KCNH2 3.1 inh -79
C=CC[C@H](CC(=O)N[C@H](CO)Cc1ccccc1)C(=O)N[C@@H](COC(=O)[C@@H](CC=C)Cc1ccc(F)cc1)Cc1c[nH]c2ccccc12	KCNH2 3.1 inh -80 (no result: TRPV1 PAM, TRPV1 agonist)
Nc1nc(N2CCN(C(=O)c3ccco3)CC2)nc2ccccc12	none
CN1CCN(c2ccc([N+](=O)[O-])cc2S(=O)(=O)N2CCOCC2)CC1	none
CC(Oc1ccc(Br)cc1)C(=O)N1CCC(C(N)=O)CC1 (stereo unspecified)	KCNH2 3.1 inh -71
CCOC(=O)N1CCC(n2c(SCC(=O)N3CCCC3)nc3ccccc3c2=O)CC1	none
O=C(CSc1nc2ccccc2[nH]1)NCc1ccccc1	TRPV1 agonist inconclusive
Cc1ccc(NC(=O)CN2C(=O)NC3(CCCCC3C)C2=O)cc1S(=O)(=O)N1CCOCC1 (stereo unspecified)	none (no result: TRPV1 PAM, TRPV1 agonist)
Cc1nc2ccccc2c(=O)n1NC(=O)C1CCC(C(C)(C)C)CC1 (stereo unspecified)	TRPV1 agonist 82
CCOc1ccc(CN2CCN(C3CCC3)CC2CCO)cc1 (stereo unspecified)	none
